Test results published in PubChem BioAssay.
The source made the active and inactive calls.

How the values were obtained:
Albumin (Bos taurus) = Albumin (Bos taurus) (UniProt P02769); test: compounds binding labelled BSA control protein – biochemical, small-molecule microarray, Alexa647 label, 635/667 nm fluorescence, artefact control for SMM control protein annotation, profiling panel (AID 1118); conditions: BSA-A647 binding, fluorescence 635 nm, higher = more signal;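 note: score merges 667 nm emission intensity and signal-to-noise per printed compound spot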
[1] = probe aXIP binding to arrayed compounds – biochemical, NeuroSMM set, 635/667 nm fluorescence, primary screen (AID 1119); conditions: small-molecule microarray, higher = more signal, called active from +8 up or from −8 down;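 note: probe is the protein aXip251-270 applied at 1 µg/mL to compound-printed slides; binding of probe to printed compounds measured as 667 nm fluorescence plus signal to noise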
[2] = probe aNOTCH3 binding on compound microarray – biochemical, small-molecule microarray, 635/667 nm fluorescence, primary screen (AID 1120); conditions: higher = more signal;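 note: probe is a biotin-tagged antibody raised against NOTCH3 rather than NOTCH3 protein; score merges spot fluorescence near 667 nm with spot signal to noise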
[3] = probe aNOTCH2 binding on compound microarray – biochemical, small-molecule microarray, 635/667 nm fluorescence, primary screen (AID 1121); conditions: higher = more signal;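 note: score merges feature fluorescence read at 667 nm with its signal to noise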
[4] = molecular target: Carbonic anhydrase 2 (Homo sapiens) (UniProt P00918); test: compounds binding carbonic anhydrase 2 – biochemical, small-molecule microarray, Alexa647-labelled CAII, profiling panel (AID 1122); conditions: CAII-A647 binding fluorescence, higher = more signal
[5] = COS7 lysate on small-molecule microarray, probe aHis, 635 nm (AID 1123); conditions: COS7 cell lysate, fluorescence, higher = more signal;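 note: z-score combines 667nm fluorescence intensity with signal-to-noise per printed compound spot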
[6] = probe aLAP1 signal on lysate-treated microarray – cell lysate, small-molecule microarray, COS7 lysate, primary screen (AID 1124); conditions: probe aLAP1, fluorescence, higher = more signal;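 note: lysate comes from COS7 cells expressing LAP1 and is applied at 0.3 µg/mL; score merges spot fluorescence near 667 nm with signal-to-noise over triplicate slides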
Sam68 (KHDRBS1) = test: compounds binding KHDRBS1 protein – biochemical, small-molecule microarray, 635 nm fluorescence, primary screen (AID 1125); conditions: higher = more signal;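 note: score merges 667 nm channel intensity with signal to noise over triplicate slides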
[7] = test system: Chordin-like protein 2 (CHRDL2); test: compounds binding chordin-like 2 – biochemical, small-molecule microarray, 635 nm fluorescence, primary screen (AID 1126); conditions: fluorescence 635 nm, higher = more signal;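 note: printed compound slides probed with Chrdl2 protein at 4 µg/mL for 1 h at 4 C; score merges 667 nm emission intensity with signal to noise over three replicate slides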
[8] = molecular target: Concanavalin-A (Canavalia ensiformis) (UniProt P02866); test: compounds binding concanavalin A lectin – biochemical, small-molecule microarray, Alexa647 label, 635 nm, artefact control for SMM control protein annotation, primary screen (AID 1127); conditions: ConA-A647 binding fluorescence, higher = more signal;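 note: z combines 667 nm emission intensity with signal-to-noise across three replicate slides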
Chain of Concanavalin-A (Canavalia ensiformis) (P02866 whole entry, looked up): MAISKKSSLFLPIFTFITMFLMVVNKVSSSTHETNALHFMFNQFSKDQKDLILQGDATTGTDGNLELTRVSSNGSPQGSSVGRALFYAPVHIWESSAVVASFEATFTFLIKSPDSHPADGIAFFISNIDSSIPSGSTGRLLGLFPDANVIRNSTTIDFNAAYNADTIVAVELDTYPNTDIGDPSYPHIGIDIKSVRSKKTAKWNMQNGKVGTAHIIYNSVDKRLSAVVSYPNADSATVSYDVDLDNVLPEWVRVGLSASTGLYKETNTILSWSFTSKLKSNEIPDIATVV

Chain of Albumin (Bos taurus) (P02769 whole entry, looked up): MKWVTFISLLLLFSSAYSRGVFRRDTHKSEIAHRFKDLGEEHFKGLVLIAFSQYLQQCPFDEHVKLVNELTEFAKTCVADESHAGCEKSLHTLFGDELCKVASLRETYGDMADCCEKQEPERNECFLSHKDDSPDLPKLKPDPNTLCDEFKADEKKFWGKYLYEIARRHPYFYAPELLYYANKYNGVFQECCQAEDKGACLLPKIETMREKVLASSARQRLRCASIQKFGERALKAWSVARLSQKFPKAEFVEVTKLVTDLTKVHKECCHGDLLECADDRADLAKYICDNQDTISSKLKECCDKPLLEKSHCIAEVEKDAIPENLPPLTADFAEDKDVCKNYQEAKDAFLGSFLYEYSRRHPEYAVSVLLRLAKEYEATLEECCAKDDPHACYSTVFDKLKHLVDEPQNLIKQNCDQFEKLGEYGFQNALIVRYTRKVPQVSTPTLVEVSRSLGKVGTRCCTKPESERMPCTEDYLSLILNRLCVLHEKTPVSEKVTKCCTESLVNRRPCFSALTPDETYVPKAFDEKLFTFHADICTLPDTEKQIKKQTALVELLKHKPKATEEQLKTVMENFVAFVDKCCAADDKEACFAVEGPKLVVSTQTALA

SMILES	composite z-score (Albumin (Bos taurus))	composite Z-score [1]	composite z-score [2]	composite z-score [3]	composite z-score [4]	composite z-score [5]	composite z-score [6]	composite z-score (Sam68 (KHDRBS1))	composite z-score [7]	composite z-score [8]
O=C(O)[C@H](Cc1ccccc1)n1cc(-c2ccccn2)nn1	0.672	-0.341 (inactive)	-0.0311	-0.1	0.285	0.383	0.132	0.614	0.129	0.862
COc1ccc(C#Cc2ccc3c(c2)[C@]2(C(=O)N3)[C@H](C(=O)N3CCc4cc(OC)c(OC)cc4C3)[C@H]3C(=O)O[C@H](c4ccccc4)[C@H](c4ccccc4)N3[C@@H]2c2ccc(O)cc2)cc1	0.845	1.1 (inactive)	0.0562	0.0397	0.432	1.46	-0.0296	1.3	0.137	1.13
COCC(=C=CC[C@H](O)c1ccc(OCCO)cc1)C[C@H](O)COCc1ccccc1	0.589	0.0082 (inactive)	-0.123	-0.14	0.561	1.07	0.476	0.703	0.538	0.654
CO[C@H]1O[C@H](CO)[C@@H](OC(=O)c2ccc(Br)cc2)[C@@H]2OC(=O)[C@@H](Cc3ccc4ccccc4c3)C/C=C/C[C@H](Cc3ccc4ccccc4c3)C(=O)O[C@@H]12	0.934	0.589 (inactive)	0.109	0.0043	0.63	1.93	0.547	1.24	-0.517	0.275
C=C(/C=C/CNS(=O)(=O)c1ccc(C)cc1)[C@H](O)[C@H]1CCCN1S(=O)(=O)c1ccccc1[N+](=O)[O-]	0.699	-0.327 (inactive)	-0.0932	-0.138	0.305	0.0646	0.394	0.0808	0.547	0.0635
CC1CC/C=C\[C@H]2OC34C=CCN(c5ccc6ccccc6c5)C(=O)[C@H]3N(C(CO)C(C)C)C(=O)[C@@H]4C2C(=O)O1 (stereo not given in full)	0.912	0.142 (inactive)	-0.125	-0.125	0.786	1.07	0.407	0.0645	-0.315	0.0601
COC(=O)C1(Cc2ccccc2)C=C2C(=C(c3ccccc3)C(=O)C2C)CN1 (stereo not given)	0.544	0.257 (inactive)	1.59	0.839	0.725	2.3	0.906	-0.305	0.0887	-1.56
CN(C)CCCN1C(=O)[C@@]2(c3ccc([N+](=O)[O-])cc3)CC(=O)N(CC34CC5CC(CC(C5)C3)C4)[C@@H]2c2ccc(CO)cc21	-0.348	-0.184 (inactive)	-0.208	-0.0391	0.76	1.08	0.538	0.503	-0.304	0.412
C=CC[C@@]1(C(=O)N2CCCCC2)N=C(c2ccc(OCCCO)cc2)O[C@@H]1c1ccccc1	0.676	-0.221 (inactive)	0.284	0.195	0.57	2.39	1.07	1.29	0.453	0.357
CC(C)CCC[C@@H](C)[C@H]1CC[C@@]2(C)C3=C(CC[C@]12C)[C@@]1(C)CC[C@H](OC(=O)c2ccc(Br)cc2)C(C)(C)C1CC3 (stereo not given in full)	-0.0217	-0.174 (inactive)	0.173	-0.117	0.108	-0.28	0.432	0.28	0.498	0.291
CC(C)OC(=O)CC(=O)CC(O)c1cccc(C#N)c1 (stereo not given)	0.586	0.586 (inactive)	0.178	-0.022	0.522	1.03	0.0279	1.35	-0.591	1.13
C=C(/C(=C/C[C@@H](OC(=O)c1ccncc1)c1ccc(OCCO)cc1)c1cc(C(=O)OC)ccc1OC)C(C)C	0.277	0.443 (inactive)	0.157	-0.124	0.269	1.06	-0.017	1.14	-0.0737	0.695
NCCCCCNC(=O)[C@@H]1C[C@@H]2C(=O)N[C@@H](CCCCN)C(=O)N2[C@@H]1c1cccc(OCCO)c1	0.104	0.416 (inactive)	-0.0168	-0.0637	-0.153	0.043	1.55	0.668	1.18	-0.0079
CCOC(=O)C1=CC[C@@H](c2cc(Cl)ccc2Cl)N(S(=O)(=O)c2ccc(C)cc2)[C@H]1c1ccc(OC)cc1	0.596	0.552 (inactive)	0.258	0.586	0.25	0.515	0.325	-0.0808	-0.362	-1.21
COC(=O)C1(Cc2ccccc2)C=C2C(=C(C(C)C)C(=O)C2C)CN1 (stereo not given)	0.628	2.34 (inactive)	0.183	0.168	0.676	1.62	0.6	-1.52	-1.3	-1.83
COC(=O)[C@@]1(Cc2ccc(OC)cc2)[C@H]2c3cc(C(=O)N(C)C)n(Cc4ccccc4)c3C[C@H]2CN1C(=O)c1ccccc1	0.864	-0.96 (inactive)	0.0372	-0.0505	0.366	1.86	0.421	0.92	-0.393	0.435
C=CC[C@@]1(C(=O)O)N=C(c2ccc(OCCCO)cc2)O[C@@H]1c1ccccc1	0.771	1.76 (inactive)	-0.293	0.247	0.527	2.71	0.724	0.732	-0.713	-0.587

SMILES	composite z-score (Albumin (Bos taurus))	composite Z-score [1]	composite z-score [2]	composite z-score [3]	composite z-score [4]	composite z-score [5]	composite z-score [6]	composite z-score (Sam68 (KHDRBS1))	composite z-score [7]	composite z-score [8]
CC(C)CNC(=O)[C@@H]1c2ccccc2C(=O)N(Cc2cc(F)cc(C(F)(F)F)c2)[C@H]1c1ccc(CO)cc1	0.382	-0.161 (inactive)	0.0628	-0.0486	0.411	1.07	0.333	0.603	-0.182	0.0535
C=CC[C@@]12N=C(c3ccc(OCCCO)cc3)O[C@@H]1c1ccccc1N(CCS(=O)(=O)c1ccccc1)C2=O	0.873	-0.32 (inactive)	0.0692	-0.16	0.724	1.78	0.551	1.31	0.992	1.17
CCCc1cccc(=O)o1	0.387	-0.75 (inactive)	-0.0665	-0.127	0.43	0.897	0.359	0.699	0.221	0.828
COc1cc2c(cc1O)C(C)N(Cc1cc3c(cc1Br)OCO3)CC2 (stereo not given)	-0.0769	2.1 (inactive)	-0.119	-0.0924	0.887	0.578	0.349	-0.309	-0.55	-0.251
CC1CC/C=C\[C@H]2OC34C=CCN(C(C)C)C(=O)[C@H]3N(CCCCCO)C(=O)[C@@H]4C2C(=O)O1 (stereo not given in full)	-1.51	-0.362 (inactive)	-0.289	-0.153	0.939	-0.384	0.839	-0.925	-1.69	-0.486
[N-]=[N+]=Nc1ccccc1[C@H]1OC(c2ccc(OCCCO)cc2)=N[C@@]1(CCS(=O)(=O)c1ccccc1)C(=O)N1CCCCC1	0.949	-0.311 (inactive)	0.355	-0.0439	0.647	2.65	0.0866	1.3	-0.106	1.19
CN1C(=O)C2C=CC(C(O)c3c(F)cccc3Cl)N(Nc3ccccc3)C2C1=O (stereo not given)	0.956	-0.263 (inactive)	0.291	0.0177	0.396	2.84	0.73	0.895	0.298	1.18
O=C(CCCCCCC(=O)Nc1ccccc1)N/N=C/c1ccccc1	-0.4	0.0068 (inactive)	-0.154	-0.144	-0.251	-0.591	0.212	-0.731	0.358	-0.434
COCCOC(=O)N1C(=O)[C@@]2(c3ccccc31)[C@H](c1ccc(OCCO)cc1)N1[C@H](c3ccccc3)[C@H](c3ccccc3)OC(=O)[C@H]1[C@@H]2C(=O)Nc1nc2ccccc2s1	0.903	0.171 (inactive)	-0.0059	-0.0089	0.55	2.74	0.676	1.3	0.232	1.17
CN(C)C(=O)[C@]1(CCC(=O)OC(C)(C)C)N=C(c2ccc(OCCCO)cc2)O[C@@H]1c1ccccc1	0.383	0.666 (inactive)	0.116	-0.0308	0.469	3.06	0.264	0.374	-0.792	0.34
COC(=O)[C@@]1(Cc2ccccc2)[C@H]2c3cc(C(=O)N4CCCC4)n(C[C@H](O)CO)c3C[C@H]2CN1C(=O)c1ccccc1	0.659	-0.164 (inactive)	0.152	0.0837	0.907	1.79	0.288	0.18	-1.34	-0.311
O=C1O[C@@H](c2ccccc2)[C@@H](c2ccccc2)N2[C@@H](c3ccccc3OCCO)[C@]3(C(=O)Nc4ccc(C#CC5=CCCCC5)cc43)[C@@H](C(=O)NC[C@H](O)c3ccccc3)[C@H]12	0.402	-0.584 (inactive)	0.0522	-0.124	0.211	0.363	0.182	1.28	0.478	1.04
CC1CC/C=C\[C@H]2OC34C=CCN(CCN5CCOCC5)C(=O)[C@H]3N(CCO)C(=O)[C@@H]4C2C(=O)O1 (stereo not given in full)	-0.0406	0.377 (inactive)	-0.22	-0.104	0.802	-0.265	0.973	-2.29	-1.02	-0.889
Cc1ccc(S[C@]2(C(=O)NCc3ccccc3)CC(=O)N(C(C)C)[C@@H]2c2ccc(CO)cc2I)cc1	0.838	0.46 (inactive)	-0.221	-0.0268	0.304	2.56	0.704	-0.29	-1.59	-1.29
O=C(N1CCCCC1)[C@@]1(Cc2ccccc2)COC(c2ccc(OCCCO)cc2)=N1	0.874	0.986 (inactive)	0.501	0.313	0.714	2.44	0.409	1.33	-0.729	0.892
COc1ccc(NN2C(C(O)c3ccccn3)C=CC3C(=O)N(C4CCCCC4)C(=O)C32)cc1 (stereo not given)	0.907	0.0797 (inactive)	0.263	0.0117	0.7	2.24	0.969	1.3	-0.203	1.14
C=C[C@H](COC(C)=O)NS(=O)(=O)c1ccc(Br)cc1	0.0793	0.131 (inactive)	-0.217	-0.106	-0.111	-0.0413	-0.0354	-0.603	1.14	0.43
